Reference: PubChem BioAssay AID587 (National Center for Advancing Translational Sciences (NCATS), 2007)
Out of some 59,000 compounds screened, about 35 (0.06%) were called active. About 19% were inconclusive and are not listed. Rule as the data show it: active = max dye-equivalent concentration above about 10 nM; inconclusive = between about 1.1 nM and that limit; inactive = weaker than that. The full list was thinned out, with actives kept by preference.

Experiment: qHTS Assay for Spectroscopic Profiling in Texas Red Spectral Region
Conditions: Compound fluorescence, Texas Red channel, 547/618 nm
Description: NIH Molecular Libraries Screening Centers Network [MLSCN] NIH Chemical Genomics Center [NCGC] […] Occasionally, the artifactual effect may originate from the compound#s own spectral or other biophysical properties which generally tend to track its assay concentration. Pre-screening/profiling the library with respect to the compounds# spectral properties should help one exclude false positives early on. While the most informative fluorescent profiling data set is obtained by performing a full excitation and emission scan of each well by using a monochromator-based plate reader, such an approach is practical only on a very limited scale as scanning each well requires long time. An alternative approach, applied here, is to perform plate reader scans using selected excitation and emission wavelength pairs to generate a multidimensional relational database that correlates compound concentration and the respective relative fluorescence intensity at a given wavelength set. A standard curve of Texas Red (TR) present on each plate as six-point concentration series, was used to compute a normalized fluorescence response, termed dye-equivalent concentration, for each compound at each concentration.
NCGC Assay Protocol Summary: Buffer: 100 mM Tris buffer, pH 8.0 Dye standard plate: The wells in columns 1 through 4 of a Kalypsys polypropylene 1536-well compound plate were filled with standard solutions of fluorophore corresponding to the spectral region of interest. Solutions of TR were placed in the following wells: U1, V1: 3 mM, U2, V2: 300 uM, U3, V3: 30 uM, U4, V4: zero (DMSO), W1, X1: 3 uM, W2, X2: 900 nM, W3, X3: 300 nM, W4, X4: zero (DMSO). Assay Steps: Six uL of buffer were dispensed to 1536-well Greiner black plates. Compounds and dye standards (23 nL) were transferred via Kalypsys PinTool. The plates were incubated for 15 min at room temperature, and then read on ViewLux (Perkin-Elmer) High-throughput CCD imager using 547 nm and 618 nm excitation and emission filter set. Keywords: NIH Roadmap, MLSCN, MLI, MLSMR, qHTS, NCGC, Texas Red, Fluorescent Profiling.

Max dye-equivalent concentration, inactive:
Cn1c(=S)c2[nH]c(SCCCc3ccccc3)nc2n(C)c1=O
Cc1nc2nc(COc3ccccc3)[nH]n2c(=O)c1C
CCc1ccccc1N(CC(=O)N1CCN(c2ccccc2F)CC1)S(C)(=O)=O
CN(Cc1ccco1)c1ncncc1-c1ccoc1
Cn1c(=O)c2c(n(Cc3ccccc3)c1=O)NC(=O)C2CC(=O)N1CCc2ccccc2C1 (stereo not drawn)
COc1ccccc1CNc1ncnc2ccc(-c3ccc4c(c3)OCO4)cc12
O=C(Cn1ccc(=O)[nH]c1=O)Nc1ccc(C(=O)O)c(O)c1
O=S(=O)(c1ccccc1)N1CCC2(CC1)CN(Cc1nccs1)C2
CCOC(=O)c1cnc2sccn2c1=O
Cc1c(C(=O)CN2CCOCC2)[nH]c2ccccc12
Cc1cc(N2CCCCC2)nc2ccc(Cc3ccc4nc(N5CCCCC5)cc(C)c4c3)cc12
COCCn1c(=O)c(-c2cc(F)cc(F)c2)nc2cnc(N3CCNCC3)nc21
COc1ccc(-c2ccnc(SCC(=O)N3CCOCC3)n2)cc1
CCC[C@H]1C(=O)N2C(N(C)C)=Nc3ccc(C)cc3N2C1=O
CN(C)CCNC(=O)C(C(=O)c1ccccc1)n1ccccc1=O (stereo not drawn)
COc1ccc(OCc2cccc(C(=O)N3CCCC3)c2)cc1
Cc1ccc(F)cc1NC(=O)c1ccc2c(c1)OCO2
CCOCC(=O)Nc1cc(OC)c(Cl)cc1OC
COc1ccc(C(C(O)C(=O)c2c[nH]c3ccccc23)N2CCN(c3ccccc3)CC2)cc1 (stereo not drawn)
CS(=O)(=O)NCc1ccc(C(=O)NCc2ccccc2)cc1
COc1ncc2nc(-c3ccc(Cl)cc3)c(=O)n(-c3ccccc3)c2n1
CN1CCN(c2ncc3nc(-c4ccc(Cl)cc4)c(=O)n(-c4ccccc4)c3n2)CC1
Cc1ccc(C(=O)Nc2nnc(-c3cccs3)s2)cc1C
